Reference: the supplement of paper PMC11732987, “Enantioselective OTUD7B fragment discovery through chemoproteomics screening and high-throughput optimisation” (Communications Chemistry, 2025)

Tests used:
Test in all cases: log2 ratio of Biotin-Ahx-Ub-VS probe labelling (fragment/DMSO); higher = less target engagement (more negative = stronger competition), active = hit call of the paper (q ≤ 0.05, log2 ratio ≤ -1)
Conditions in all cases: compound concentration: 200 uM; treatment time: 3 h
USP42 = molecular target: T1, USP42 (UniProt Q9H9J4)
T1 sequence (whole entry): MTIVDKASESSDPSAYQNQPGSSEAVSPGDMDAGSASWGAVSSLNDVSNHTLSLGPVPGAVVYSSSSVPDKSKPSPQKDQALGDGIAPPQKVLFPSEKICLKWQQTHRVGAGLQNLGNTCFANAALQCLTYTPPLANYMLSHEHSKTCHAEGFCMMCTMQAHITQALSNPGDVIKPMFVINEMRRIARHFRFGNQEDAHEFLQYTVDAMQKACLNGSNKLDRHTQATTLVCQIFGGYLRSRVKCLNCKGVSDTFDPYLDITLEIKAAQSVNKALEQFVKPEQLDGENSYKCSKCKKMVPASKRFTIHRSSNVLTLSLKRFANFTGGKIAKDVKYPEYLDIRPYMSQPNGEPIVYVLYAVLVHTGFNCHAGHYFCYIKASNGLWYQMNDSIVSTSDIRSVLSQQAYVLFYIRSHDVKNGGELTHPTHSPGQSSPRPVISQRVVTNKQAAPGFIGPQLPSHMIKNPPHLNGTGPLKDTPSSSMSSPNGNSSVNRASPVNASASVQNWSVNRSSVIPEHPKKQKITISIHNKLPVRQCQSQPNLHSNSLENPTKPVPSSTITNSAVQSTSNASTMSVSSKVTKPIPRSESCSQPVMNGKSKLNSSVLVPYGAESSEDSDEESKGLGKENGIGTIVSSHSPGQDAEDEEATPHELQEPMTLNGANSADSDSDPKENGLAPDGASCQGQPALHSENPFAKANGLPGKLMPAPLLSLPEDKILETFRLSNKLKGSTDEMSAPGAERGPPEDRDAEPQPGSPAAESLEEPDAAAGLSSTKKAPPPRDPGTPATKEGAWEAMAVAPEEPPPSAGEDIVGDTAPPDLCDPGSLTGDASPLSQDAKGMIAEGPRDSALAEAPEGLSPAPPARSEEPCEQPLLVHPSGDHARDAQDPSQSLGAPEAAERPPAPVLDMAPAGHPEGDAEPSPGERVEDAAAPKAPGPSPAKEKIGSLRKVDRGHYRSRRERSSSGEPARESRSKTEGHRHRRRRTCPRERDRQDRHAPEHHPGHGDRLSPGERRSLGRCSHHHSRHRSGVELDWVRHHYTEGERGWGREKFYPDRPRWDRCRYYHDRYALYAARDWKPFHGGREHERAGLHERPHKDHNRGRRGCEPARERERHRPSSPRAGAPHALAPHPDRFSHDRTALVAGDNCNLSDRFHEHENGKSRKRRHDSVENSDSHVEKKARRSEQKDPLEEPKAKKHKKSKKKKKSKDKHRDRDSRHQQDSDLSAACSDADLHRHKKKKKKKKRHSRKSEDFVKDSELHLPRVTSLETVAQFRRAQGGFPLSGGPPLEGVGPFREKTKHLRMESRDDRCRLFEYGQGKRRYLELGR
How it was run: (§1)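 Global-median-normalised Spectronaut label-free quantities were compared by unpaired t-test, and values are average log2 ratios of fragment over vehicle. Only proteins with ≥2 unique peptides were used. HEK293T lysate (495 µg per sample) was treated in triplicate with fragment at 200 µM or vehicle for 3 h and then with Biotin-Ahx-Ub-VS at 0.5 µM final for 1 h. Labelled DUBs were then NeutrAvidin-enriched, digested with LysC and trypsin, and run by diaPASEF LC-MS/MS.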

USP46 = USP46 (UniProt P62068)
Chain of USP46 (P62068 whole entry): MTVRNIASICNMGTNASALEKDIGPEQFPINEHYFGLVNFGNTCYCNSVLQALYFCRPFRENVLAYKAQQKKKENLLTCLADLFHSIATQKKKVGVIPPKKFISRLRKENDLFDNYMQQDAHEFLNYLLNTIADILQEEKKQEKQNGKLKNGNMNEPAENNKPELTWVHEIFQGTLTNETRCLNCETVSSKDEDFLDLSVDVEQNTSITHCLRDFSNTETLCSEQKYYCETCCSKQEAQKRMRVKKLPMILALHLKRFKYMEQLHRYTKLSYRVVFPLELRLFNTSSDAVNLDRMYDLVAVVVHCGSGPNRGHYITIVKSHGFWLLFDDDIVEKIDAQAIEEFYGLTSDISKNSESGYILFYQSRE
How it was run: as §1

USP47 = molecular target: T2, USP47 (UniProt Q96K76)
T2 sequence (whole entry): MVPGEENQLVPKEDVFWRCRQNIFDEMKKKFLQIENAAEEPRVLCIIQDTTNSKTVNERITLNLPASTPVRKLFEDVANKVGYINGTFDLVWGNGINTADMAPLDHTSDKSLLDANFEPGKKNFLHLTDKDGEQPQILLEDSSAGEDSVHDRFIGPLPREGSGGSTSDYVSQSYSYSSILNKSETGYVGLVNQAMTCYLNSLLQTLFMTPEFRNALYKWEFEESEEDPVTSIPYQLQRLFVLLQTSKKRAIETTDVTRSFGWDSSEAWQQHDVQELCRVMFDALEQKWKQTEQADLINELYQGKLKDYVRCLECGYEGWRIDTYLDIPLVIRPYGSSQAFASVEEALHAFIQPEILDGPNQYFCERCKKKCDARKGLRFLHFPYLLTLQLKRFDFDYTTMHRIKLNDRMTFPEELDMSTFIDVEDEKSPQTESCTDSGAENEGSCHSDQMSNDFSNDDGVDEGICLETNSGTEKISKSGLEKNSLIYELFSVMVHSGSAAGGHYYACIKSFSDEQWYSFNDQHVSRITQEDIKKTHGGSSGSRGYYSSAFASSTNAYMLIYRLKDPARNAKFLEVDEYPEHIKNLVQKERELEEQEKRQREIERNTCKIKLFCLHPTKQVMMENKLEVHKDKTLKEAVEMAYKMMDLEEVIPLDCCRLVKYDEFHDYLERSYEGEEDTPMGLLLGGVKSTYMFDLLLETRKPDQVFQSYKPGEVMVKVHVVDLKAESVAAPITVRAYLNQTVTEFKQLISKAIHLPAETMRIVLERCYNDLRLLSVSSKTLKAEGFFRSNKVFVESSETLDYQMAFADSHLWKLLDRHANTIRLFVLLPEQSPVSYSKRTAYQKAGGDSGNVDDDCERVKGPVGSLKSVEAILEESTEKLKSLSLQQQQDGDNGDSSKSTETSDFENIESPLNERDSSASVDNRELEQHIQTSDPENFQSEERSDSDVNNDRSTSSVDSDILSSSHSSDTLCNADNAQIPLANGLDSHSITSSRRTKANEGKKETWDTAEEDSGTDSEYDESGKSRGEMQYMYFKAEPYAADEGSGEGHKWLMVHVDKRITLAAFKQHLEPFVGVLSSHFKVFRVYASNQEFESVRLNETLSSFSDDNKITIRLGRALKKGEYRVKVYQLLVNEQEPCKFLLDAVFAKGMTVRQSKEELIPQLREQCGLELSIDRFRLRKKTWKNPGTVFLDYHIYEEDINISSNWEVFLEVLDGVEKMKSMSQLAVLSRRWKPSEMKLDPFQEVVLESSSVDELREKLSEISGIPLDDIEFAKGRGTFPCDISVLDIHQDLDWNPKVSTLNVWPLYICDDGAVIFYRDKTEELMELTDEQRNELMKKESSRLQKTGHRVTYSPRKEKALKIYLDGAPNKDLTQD
How it was run: as §1

USP48 = molecular target: T3, USP48 (UniProt Q86UV5)
T3 sequence (whole entry): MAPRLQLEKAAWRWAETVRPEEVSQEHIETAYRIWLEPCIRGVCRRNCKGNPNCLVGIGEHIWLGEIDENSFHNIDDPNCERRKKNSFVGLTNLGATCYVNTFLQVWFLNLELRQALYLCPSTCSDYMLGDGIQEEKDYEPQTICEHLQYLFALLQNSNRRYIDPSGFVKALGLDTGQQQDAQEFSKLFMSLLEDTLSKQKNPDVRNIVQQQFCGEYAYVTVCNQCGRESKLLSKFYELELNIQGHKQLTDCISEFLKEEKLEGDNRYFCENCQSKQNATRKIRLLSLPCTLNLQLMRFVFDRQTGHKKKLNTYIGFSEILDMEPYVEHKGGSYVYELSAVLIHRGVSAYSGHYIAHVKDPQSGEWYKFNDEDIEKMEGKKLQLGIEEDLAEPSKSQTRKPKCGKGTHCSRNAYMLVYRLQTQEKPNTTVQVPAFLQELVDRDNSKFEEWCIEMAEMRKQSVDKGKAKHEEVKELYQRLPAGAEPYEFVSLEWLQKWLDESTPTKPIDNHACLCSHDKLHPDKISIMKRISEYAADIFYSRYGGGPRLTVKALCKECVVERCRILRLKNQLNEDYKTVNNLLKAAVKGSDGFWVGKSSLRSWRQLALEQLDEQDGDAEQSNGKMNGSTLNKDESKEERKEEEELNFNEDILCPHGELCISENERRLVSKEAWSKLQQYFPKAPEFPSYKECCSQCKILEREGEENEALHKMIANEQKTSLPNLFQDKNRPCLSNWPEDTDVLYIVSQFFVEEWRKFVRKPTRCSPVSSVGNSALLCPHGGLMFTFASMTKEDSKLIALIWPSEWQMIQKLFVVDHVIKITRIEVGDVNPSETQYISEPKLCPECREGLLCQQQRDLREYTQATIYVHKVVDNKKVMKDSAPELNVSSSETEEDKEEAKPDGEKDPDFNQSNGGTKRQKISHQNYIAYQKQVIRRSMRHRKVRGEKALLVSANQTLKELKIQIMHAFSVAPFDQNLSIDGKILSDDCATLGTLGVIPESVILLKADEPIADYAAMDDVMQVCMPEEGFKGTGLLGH
How it was run: as §1

USP5 = molecular target: T4, USP5 (UniProt P45974)
T4 sequence (whole entry): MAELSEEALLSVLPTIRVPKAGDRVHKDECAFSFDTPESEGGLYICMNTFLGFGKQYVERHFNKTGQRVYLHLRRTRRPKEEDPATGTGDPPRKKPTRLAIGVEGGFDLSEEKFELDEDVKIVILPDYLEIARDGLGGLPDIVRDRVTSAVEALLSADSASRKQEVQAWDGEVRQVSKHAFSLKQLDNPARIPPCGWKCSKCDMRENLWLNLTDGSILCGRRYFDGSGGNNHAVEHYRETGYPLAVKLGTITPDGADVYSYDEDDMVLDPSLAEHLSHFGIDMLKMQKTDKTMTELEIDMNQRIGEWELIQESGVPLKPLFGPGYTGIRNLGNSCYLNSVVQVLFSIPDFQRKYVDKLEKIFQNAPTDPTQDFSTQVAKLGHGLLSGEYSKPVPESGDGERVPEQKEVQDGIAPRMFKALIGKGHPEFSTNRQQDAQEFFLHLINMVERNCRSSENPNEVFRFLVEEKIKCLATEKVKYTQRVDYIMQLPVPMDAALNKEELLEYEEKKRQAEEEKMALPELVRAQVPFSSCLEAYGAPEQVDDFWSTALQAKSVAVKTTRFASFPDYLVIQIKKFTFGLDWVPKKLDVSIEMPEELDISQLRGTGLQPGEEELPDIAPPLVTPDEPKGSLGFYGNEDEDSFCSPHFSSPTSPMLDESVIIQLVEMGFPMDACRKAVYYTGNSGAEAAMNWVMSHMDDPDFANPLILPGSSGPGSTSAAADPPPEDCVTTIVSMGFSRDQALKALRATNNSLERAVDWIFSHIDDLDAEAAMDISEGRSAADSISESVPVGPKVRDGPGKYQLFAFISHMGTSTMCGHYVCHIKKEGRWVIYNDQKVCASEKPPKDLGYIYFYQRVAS
How it was run: as §1

USP54 = USP54 (UniProt Q70EL1)
Chain of USP54 (Q70EL1 whole entry): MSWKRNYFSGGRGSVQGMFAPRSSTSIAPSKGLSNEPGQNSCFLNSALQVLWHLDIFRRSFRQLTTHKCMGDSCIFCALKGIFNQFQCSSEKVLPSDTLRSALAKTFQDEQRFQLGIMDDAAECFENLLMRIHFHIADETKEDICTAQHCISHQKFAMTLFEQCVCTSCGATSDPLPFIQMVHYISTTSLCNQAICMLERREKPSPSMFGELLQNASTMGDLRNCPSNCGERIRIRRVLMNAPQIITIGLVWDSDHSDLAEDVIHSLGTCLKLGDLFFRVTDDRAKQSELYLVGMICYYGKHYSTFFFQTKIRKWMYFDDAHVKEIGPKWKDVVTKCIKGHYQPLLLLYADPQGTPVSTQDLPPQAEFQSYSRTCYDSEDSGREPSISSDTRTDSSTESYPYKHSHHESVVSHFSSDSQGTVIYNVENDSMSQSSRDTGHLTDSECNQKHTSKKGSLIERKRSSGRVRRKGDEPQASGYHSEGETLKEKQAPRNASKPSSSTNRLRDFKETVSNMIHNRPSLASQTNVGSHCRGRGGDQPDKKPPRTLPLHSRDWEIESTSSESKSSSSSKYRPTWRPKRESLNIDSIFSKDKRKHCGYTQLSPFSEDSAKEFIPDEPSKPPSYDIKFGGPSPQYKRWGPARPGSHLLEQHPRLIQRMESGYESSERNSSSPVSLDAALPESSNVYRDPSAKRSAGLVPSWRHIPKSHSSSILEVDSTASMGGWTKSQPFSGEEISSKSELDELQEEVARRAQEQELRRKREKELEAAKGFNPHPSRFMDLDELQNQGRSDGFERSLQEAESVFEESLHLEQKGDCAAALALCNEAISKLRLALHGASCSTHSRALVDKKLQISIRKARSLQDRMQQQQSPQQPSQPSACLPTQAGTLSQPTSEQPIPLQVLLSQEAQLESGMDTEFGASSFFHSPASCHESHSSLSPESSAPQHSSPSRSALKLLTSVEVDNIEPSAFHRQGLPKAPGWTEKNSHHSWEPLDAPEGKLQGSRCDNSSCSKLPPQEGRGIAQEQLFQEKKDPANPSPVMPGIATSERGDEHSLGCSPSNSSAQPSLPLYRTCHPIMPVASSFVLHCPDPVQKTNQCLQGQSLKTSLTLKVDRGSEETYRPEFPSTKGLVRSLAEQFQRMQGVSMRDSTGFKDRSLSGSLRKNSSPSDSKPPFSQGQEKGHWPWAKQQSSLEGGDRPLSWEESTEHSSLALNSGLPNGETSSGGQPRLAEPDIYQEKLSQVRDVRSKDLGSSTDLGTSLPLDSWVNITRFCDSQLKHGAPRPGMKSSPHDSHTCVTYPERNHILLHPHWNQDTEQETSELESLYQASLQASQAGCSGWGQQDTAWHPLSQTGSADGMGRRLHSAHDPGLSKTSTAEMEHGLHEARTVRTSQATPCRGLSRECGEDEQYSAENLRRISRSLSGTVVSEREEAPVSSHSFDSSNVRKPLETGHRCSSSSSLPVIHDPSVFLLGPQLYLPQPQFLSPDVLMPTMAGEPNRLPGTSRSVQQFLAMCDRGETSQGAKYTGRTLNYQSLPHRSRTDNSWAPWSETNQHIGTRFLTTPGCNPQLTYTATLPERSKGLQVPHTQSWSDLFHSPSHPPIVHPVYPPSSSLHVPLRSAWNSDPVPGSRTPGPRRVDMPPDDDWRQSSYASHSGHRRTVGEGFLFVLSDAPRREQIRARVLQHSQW
How it was run: as §1

USP7 = USP7 (UniProt Q93009)
How it was run: as §1

USP8 = molecular target: T5, USP8 (UniProt P40818)
T5 sequence (whole entry): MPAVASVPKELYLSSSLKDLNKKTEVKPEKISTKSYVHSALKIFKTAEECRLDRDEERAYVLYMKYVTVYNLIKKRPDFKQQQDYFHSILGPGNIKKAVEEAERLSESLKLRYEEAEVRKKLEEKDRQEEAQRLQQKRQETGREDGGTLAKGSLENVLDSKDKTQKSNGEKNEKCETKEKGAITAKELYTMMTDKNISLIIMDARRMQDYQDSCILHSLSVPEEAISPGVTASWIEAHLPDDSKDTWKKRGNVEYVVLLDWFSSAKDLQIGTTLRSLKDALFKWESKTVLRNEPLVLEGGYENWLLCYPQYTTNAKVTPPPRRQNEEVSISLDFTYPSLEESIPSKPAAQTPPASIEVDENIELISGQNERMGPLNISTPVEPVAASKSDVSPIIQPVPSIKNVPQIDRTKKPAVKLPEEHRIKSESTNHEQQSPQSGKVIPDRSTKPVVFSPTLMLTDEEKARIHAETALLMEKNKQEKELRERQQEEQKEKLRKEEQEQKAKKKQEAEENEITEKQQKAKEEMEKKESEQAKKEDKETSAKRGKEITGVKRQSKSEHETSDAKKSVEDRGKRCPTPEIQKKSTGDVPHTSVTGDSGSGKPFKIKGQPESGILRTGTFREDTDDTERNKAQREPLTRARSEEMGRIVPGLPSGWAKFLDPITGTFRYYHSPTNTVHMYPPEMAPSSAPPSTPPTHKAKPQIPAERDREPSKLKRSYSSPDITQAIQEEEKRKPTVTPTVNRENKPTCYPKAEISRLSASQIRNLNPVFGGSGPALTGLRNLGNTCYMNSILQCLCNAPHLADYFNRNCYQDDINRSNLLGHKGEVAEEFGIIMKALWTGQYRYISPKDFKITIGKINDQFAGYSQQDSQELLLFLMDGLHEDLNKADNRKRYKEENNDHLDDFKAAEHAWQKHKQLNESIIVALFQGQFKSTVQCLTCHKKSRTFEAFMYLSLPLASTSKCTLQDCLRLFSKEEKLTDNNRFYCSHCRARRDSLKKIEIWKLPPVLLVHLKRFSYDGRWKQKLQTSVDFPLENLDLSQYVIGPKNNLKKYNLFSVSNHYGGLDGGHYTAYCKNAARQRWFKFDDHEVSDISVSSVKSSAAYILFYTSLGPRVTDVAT
How it was run: as §1

USP9X = USP9X (UniProt Q93008)
Chain of USP9X (Q93008 whole entry): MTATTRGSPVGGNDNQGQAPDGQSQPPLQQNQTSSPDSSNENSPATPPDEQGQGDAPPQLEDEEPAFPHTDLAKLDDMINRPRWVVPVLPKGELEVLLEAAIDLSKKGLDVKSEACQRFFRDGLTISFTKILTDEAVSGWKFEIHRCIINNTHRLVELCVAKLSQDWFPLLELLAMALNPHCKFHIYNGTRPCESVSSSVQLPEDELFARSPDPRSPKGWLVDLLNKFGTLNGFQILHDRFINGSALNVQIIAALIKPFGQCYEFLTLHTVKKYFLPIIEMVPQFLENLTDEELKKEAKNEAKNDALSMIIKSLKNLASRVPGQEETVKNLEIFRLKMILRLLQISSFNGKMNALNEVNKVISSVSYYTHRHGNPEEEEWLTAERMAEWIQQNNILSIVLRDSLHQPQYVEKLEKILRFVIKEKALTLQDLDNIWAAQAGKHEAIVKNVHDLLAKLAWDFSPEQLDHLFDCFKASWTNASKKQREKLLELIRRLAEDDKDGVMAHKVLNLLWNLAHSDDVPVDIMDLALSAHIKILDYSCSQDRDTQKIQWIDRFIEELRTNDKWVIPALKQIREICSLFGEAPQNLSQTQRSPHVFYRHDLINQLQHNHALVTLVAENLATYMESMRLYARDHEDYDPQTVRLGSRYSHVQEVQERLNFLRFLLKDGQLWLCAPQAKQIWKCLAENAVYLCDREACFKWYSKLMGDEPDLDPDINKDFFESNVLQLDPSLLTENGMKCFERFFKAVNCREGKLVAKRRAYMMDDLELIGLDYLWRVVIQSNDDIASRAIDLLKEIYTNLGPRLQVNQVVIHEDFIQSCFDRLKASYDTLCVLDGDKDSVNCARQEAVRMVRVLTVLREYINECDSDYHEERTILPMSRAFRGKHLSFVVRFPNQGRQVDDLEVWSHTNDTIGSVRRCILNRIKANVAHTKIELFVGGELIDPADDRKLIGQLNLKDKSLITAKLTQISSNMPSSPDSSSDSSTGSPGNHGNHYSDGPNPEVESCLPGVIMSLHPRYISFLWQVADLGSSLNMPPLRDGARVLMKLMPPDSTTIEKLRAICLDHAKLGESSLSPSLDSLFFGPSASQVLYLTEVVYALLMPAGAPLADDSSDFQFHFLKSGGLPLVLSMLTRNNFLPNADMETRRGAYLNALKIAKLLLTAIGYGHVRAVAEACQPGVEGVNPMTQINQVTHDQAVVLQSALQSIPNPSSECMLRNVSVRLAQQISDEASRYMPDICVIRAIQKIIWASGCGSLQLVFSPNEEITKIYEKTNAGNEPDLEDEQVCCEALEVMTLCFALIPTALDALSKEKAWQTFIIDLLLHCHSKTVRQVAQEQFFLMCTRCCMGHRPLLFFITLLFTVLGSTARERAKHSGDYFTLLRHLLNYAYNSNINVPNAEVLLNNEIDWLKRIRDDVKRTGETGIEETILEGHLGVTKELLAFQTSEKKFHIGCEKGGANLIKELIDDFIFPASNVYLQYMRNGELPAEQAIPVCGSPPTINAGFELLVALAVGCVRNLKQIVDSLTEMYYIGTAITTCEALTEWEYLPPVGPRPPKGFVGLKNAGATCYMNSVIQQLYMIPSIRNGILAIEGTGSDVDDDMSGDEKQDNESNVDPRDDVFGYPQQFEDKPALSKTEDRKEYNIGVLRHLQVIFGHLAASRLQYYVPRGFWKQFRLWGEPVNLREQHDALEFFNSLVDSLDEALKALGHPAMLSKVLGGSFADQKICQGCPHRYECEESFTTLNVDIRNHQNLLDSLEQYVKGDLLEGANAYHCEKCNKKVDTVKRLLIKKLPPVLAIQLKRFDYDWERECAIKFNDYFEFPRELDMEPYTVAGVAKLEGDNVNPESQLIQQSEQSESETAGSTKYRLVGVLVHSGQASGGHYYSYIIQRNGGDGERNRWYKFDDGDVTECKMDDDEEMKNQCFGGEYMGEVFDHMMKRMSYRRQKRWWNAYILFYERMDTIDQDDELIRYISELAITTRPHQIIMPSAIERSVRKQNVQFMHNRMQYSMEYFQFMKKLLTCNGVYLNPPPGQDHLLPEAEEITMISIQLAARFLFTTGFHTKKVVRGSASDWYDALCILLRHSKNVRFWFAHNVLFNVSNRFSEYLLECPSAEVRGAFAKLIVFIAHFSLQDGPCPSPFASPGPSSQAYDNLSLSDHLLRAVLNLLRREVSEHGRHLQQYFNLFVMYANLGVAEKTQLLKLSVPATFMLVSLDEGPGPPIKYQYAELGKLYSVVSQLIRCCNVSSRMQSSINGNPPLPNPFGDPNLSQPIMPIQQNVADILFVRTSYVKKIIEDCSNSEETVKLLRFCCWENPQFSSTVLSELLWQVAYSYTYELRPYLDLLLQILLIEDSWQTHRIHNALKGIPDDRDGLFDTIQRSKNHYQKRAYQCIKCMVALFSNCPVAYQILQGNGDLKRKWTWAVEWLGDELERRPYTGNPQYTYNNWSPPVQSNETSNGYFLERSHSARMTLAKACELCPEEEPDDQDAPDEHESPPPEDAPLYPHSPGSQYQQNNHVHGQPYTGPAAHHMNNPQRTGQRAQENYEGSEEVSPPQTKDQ
How it was run: as §1

UniProt O00487 = molecular target: UniProt O00487
Chain of UniProt O00487 (O00487 whole entry): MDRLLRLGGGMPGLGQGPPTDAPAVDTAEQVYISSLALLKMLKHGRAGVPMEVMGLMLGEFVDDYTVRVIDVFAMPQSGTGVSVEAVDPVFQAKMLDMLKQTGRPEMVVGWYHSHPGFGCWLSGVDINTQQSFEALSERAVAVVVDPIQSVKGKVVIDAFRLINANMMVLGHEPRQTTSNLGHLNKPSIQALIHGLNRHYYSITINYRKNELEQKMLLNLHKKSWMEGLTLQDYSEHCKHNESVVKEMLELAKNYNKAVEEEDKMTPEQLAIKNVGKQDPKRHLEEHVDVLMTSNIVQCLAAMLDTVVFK
How it was run: as §1

Measured: log2 ratio of Biotin-Ahx-Ub-VS probe labelling

O=C(CCl)N1CCCC1c1ccsc1 (stereo not given)
inactive: USP42 -0.371 | USP46 -0.105 | USP47 -0.389 | USP48 -0.959 | USP5 0.45 | USP54 0.559 | USP7 -0.795 | USP8 -0.441 | USP9X -0.231 | UniProt O00487 -0.138
